Measurements reported in the supplement of paper PMC4466140.

B1: unnamed (peptide)
chain: MPAPPPPPPPPPGAF
B2: unnamed (peptide)
chain: VPKEPAPAPPPEPDM

target: SpBzz1-D2; experiment: SPOT peptide array binding signal intensity (averaged, normalized) (arbitrary units (background-subtracted, floor 0; scale differs between SH3 domains)); higher = stronger binding of the SH3 domain to the peptide
Summary of the method: (§1)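 The binding signal is the normalized, background-subtracted spot intensity averaged over replicates; its arbitrary units differ between domains. It was obtained by incubating 10 μg/ml GST-fused SH3 domains from four yeast species overnight at 4°C in TBS-based blocking buffer on cellulose membranes with synthetic 15-mer peptides, cysteines replaced by serines, then detecting with anti-GST antibody, HRP anti-mouse secondary and luminol.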

Row | Binder | SPOT peptide array binding signal intensity
1 | B1 | 5.62
2 | B2 | 0.25

target: SpCyk3; experiment: as above
Summary of the method: as §1

Row | Binder | SPOT peptide array binding signal intensity
3 | B1 | ≤ 0
4 | B2 | ≤ 0

target: SpHof1; experiment: as above
Summary of the method: as §1

Row | Binder | SPOT peptide array binding signal intensity
5 | B1 | 0.5
6 | B2 | ≤ 0

target: SpHof1-2; experiment: as above
Summary of the method: as §1

Row | Binder | SPOT peptide array binding signal intensity
7 | B1 | 7.75
8 | B2 | 6.38

target: SpHof1-3; experiment: as above
Summary of the method: as §1

Row | Binder | SPOT peptide array binding signal intensity
9 | B1 | 4.25
10 | B2 | 20.2

target: SpHse1; experiment: as above
Summary of the method: as §1

Row | Binder | SPOT peptide array binding signal intensity
11 | B1 | 17.5
12 | B2 | 1.5

target: SpLsb1; experiment: as above
Summary of the method: as §1

Row | Binder | SPOT peptide array binding signal intensity
13 | B1 | ≤ 0
14 | B2 | ≤ 0

target: SpLsb4; experiment: as above
Summary of the method: as §1

Row | Binder | SPOT peptide array binding signal intensity
15 | B1 | ≤ 0
16 | B2 | ≤ 0

target: SpMyo1; experiment: as above
Summary of the method: as §1

Row | Binder | SPOT peptide array binding signal intensity
17 | B1 | 521
18 | B2 | 670

target: SpNbp2; experiment: as above
Summary of the method: as §1

Row | Binder | SPOT peptide array binding signal intensity
19 | B1 | ≤ 0
20 | B2 | 21

target: SpPex13; experiment: as above
Summary of the method: as §1

Row | Binder | SPOT peptide array binding signal intensity
21 | B1 | ≤ 0
22 | B2 | ≤ 0

target: SpRvs167; experiment: as above
Summary of the method: as §1

Row | Binder | SPOT peptide array binding signal intensity
23 | B1 | 43.4
24 | B2 | ≤ 0

target: SpSla1-D1-D2; experiment: as above
Summary of the method: as §1

Row | Binder | SPOT peptide array binding signal intensity
25 | B1 | ≤ 0
26 | B2 | 8

target: SpSla1-D3; experiment: as above
Summary of the method: as §1

Row | Binder | SPOT peptide array binding signal intensity
27 | B1 | ≤ 0
28 | B2 | 8.5

target: AgAbp1; experiment: as above
Summary of the method: as §1

Row | Binder | SPOT peptide array binding signal intensity
29 | B2 | ≤ 0

target: AgBbc1; experiment: as above
Summary of the method: as §1

Row | Binder | SPOT peptide array binding signal intensity
30 | B2 | 0.5

target: AgBem1-D1; experiment: as above
Summary of the method: as §1

Row | Binder | SPOT peptide array binding signal intensity
31 | B2 | ≤ 0

target: AgBzz1-D1; experiment: as above
Summary of the method: as §1

Row | Binder | SPOT peptide array binding signal intensity
32 | B2 | ≤ 0

target: AgBzz1-D2; experiment: as above
Summary of the method: as §1

Row | Binder | SPOT peptide array binding signal intensity
33 | B2 | 7

target: AgCyk3; experiment: as above
Summary of the method: as §1

Row | Binder | SPOT peptide array binding signal intensity
34 | B2 | ≤ 0

target: AgFus1; experiment: as above
Summary of the method: as §1

Row | Binder | SPOT peptide array binding signal intensity
35 | B2 | 4.75

target: AgHof1; experiment: as above
Summary of the method: as §1

Row | Binder | SPOT peptide array binding signal intensity
36 | B2 | 3.88

target: AgHse1; experiment: as above
Summary of the method: as §1

Row | Binder | SPOT peptide array binding signal intensity
37 | B2 | 8

target: AgLsb1; experiment: as above
Summary of the method: as §1

Row | Binder | SPOT peptide array binding signal intensity
38 | B2 | ≤ 0

target: AgLsb4; experiment: as above
Summary of the method: as §1

Row | Binder | SPOT peptide array binding signal intensity
39 | B2 | ≤ 0

target: AgMyo5; experiment: as above
Summary of the method: as §1

Row | Binder | SPOT peptide array binding signal intensity
40 | B2 | 520

target: AgNbp2; experiment: as above
Summary of the method: as §1

Row | Binder | SPOT peptide array binding signal intensity
41 | B2 | 12

target: AgRvs167; experiment: as above
Summary of the method: as §1

Row | Binder | SPOT peptide array binding signal intensity
42 | B2 | 0.167

target: AgSho1; experiment: as above
Summary of the method: as §1

Row | Binder | SPOT peptide array binding signal intensity
43 | B2 | 3.75

target: AgSla1-D1-D2; experiment: as above
Summary of the method: as §1

Row | Binder | SPOT peptide array binding signal intensity
44 | B2 | ≤ 0

target: AgSla1-D3; experiment: as above
Summary of the method: as §1

Row | Binder | SPOT peptide array binding signal intensity
45 | B2 | 0.75

target: CaAbp1-D1; experiment: as above
Summary of the method: as §1

Row | Binder | SPOT peptide array binding signal intensity
46 | B2 | ≤ 0

target: CaAbp1-D2; experiment: as above
Summary of the method: as §1

Row | Binder | SPOT peptide array binding signal intensity
47 | B2 | ≤ 0

target: CaBbc1; experiment: as above
Summary of the method: as §1

Row | Binder | SPOT peptide array binding signal intensity
48 | B2 | ≤ 0

target: CaBem1-D1; experiment: as above
Summary of the method: as §1

Row | Binder | SPOT peptide array binding signal intensity
49 | B2 | 1.5

target: CaBzz1-D1; experiment: as above
Summary of the method: as §1

Row | Binder | SPOT peptide array binding signal intensity
50 | B2 | 42.8

target: CaBzz1-D2; experiment: as above
Summary of the method: as §1

Row | Binder | SPOT peptide array binding signal intensity
51 | B2 | 2.75

target: CaCyk3; experiment: as above
Summary of the method: as §1

Row | Binder | SPOT peptide array binding signal intensity
52 | B2 | ≤ 0

target: CaFus1; experiment: as above
Summary of the method: as §1

Row | Binder | SPOT peptide array binding signal intensity
53 | B2 | 39

target: CaHof1; experiment: as above
Summary of the method: as §1

Row | Binder | SPOT peptide array binding signal intensity
54 | B2 | ≤ 0

target: CaHse1; experiment: as above
Summary of the method: as §1

Row | Binder | SPOT peptide array binding signal intensity
55 | B2 | 2.12

target: CaLsb1; experiment: as above
Summary of the method: as §1

Row | Binder | SPOT peptide array binding signal intensity
56 | B2 | ≤ 0

target: CaLsb4; experiment: as above
Summary of the method: as §1

Row | Binder | SPOT peptide array binding signal intensity
57 | B2 | ≤ 0

target: CaMyo5; experiment: as above
Summary of the method: as §1

Row | Binder | SPOT peptide array binding signal intensity
58 | B2 | 180

target: CaNbp2; experiment: as above
Summary of the method: as §1

Row | Binder | SPOT peptide array binding signal intensity
59 | B2 | 37

target: CaRvs167; experiment: as above
Summary of the method: as §1

Row | Binder | SPOT peptide array binding signal intensity
60 | B2 | ≤ 0

target: CaRvs167-3; experiment: as above
Summary of the method: as §1

Row | Binder | SPOT peptide array binding signal intensity
61 | B2 | 3.25

target: CaSho1; experiment: as above
Summary of the method: as §1

Row | Binder | SPOT peptide array binding signal intensity
62 | B2 | 3.5

target: CaSla1-D1-D2; experiment: as above
Summary of the method: as §1

Row | Binder | SPOT peptide array binding signal intensity
63 | B2 | 9

target: CaSla1-D3; experiment: as above
Summary of the method: as §1

Row | Binder | SPOT peptide array binding signal intensity
64 | B2 | ≤ 0

target: ScAbp1; experiment: as above
Summary of the method: as §1

Row | Binder | SPOT peptide array binding signal intensity
65 | B2 | ≤ 0

target: ScBbc1; experiment: as above
Summary of the method: as §1

Row | Binder | SPOT peptide array binding signal intensity
66 | B2 | ≤ 0

target: ScBem1-D1; experiment: as above
Summary of the method: as §1

Row | Binder | SPOT peptide array binding signal intensity
67 | B2 | ≤ 0

target: ScBzz1-D1; experiment: as above
Summary of the method: as §1

Row | Binder | SPOT peptide array binding signal intensity
68 | B2 | ≤ 0

target: ScBzz1-D2; experiment: as above
Summary of the method: as §1

Row | Binder | SPOT peptide array binding signal intensity
69 | B2 | 21

target: ScCyk3; experiment: as above
Summary of the method: as §1

Row | Binder | SPOT peptide array binding signal intensity
70 | B2 | ≤ 0

target: ScFus1; experiment: as above
Summary of the method: as §1

Row | Binder | SPOT peptide array binding signal intensity
71 | B2 | ≤ 0

target: ScHof1; experiment: as above
Summary of the method: as §1

Row | Binder | SPOT peptide array binding signal intensity
72 | B2 | ≤ 0

target: ScHse1; experiment: as above
Summary of the method: as §1

Row | Binder | SPOT peptide array binding signal intensity
73 | B2 | 7.25

target: ScLsb1; experiment: as above
Summary of the method: as §1

Row | Binder | SPOT peptide array binding signal intensity
74 | B2 | ≤ 0

target: ScLsb2; experiment: as above
Summary of the method: as §1

Row | Binder | SPOT peptide array binding signal intensity
75 | B2 | ≤ 0

target: ScLsb3; experiment: as above
Summary of the method: as §1

Row | Binder | SPOT peptide array binding signal intensity
76 | B2 | ≤ 0

target: ScLsb4; experiment: as above
Summary of the method: as §1

Row | Binder | SPOT peptide array binding signal intensity
77 | B2 | ≤ 0

target: ScMyo3; experiment: as above
Summary of the method: as §1

Row | Binder | SPOT peptide array binding signal intensity
78 | B2 | 1170

target: ScMyo5; experiment: as above
Summary of the method: as §1

Row | Binder | SPOT peptide array binding signal intensity
79 | B2 | 779

target: ScNbp2; experiment: as above
Summary of the method: as §1

Row | Binder | SPOT peptide array binding signal intensity
80 | B2 | 10.5

target: ScPex13; experiment: as above
Summary of the method: as §1

Row | Binder | SPOT peptide array binding signal intensity
81 | B2 | ≤ 0

target: ScRvs167; experiment: as above
Summary of the method: as §1

Row | Binder | SPOT peptide array binding signal intensity
82 | B2 | ≤ 0

target: ScSho1; experiment: as above
Summary of the method: as §1

Row | Binder | SPOT peptide array binding signal intensity
83 | B2 | ≤ 0

target: ScSla1-D1-D2; experiment: as above
Summary of the method: as §1

Row | Binder | SPOT peptide array binding signal intensity
84 | B2 | 3.5

target: ScSla1-D3; experiment: as above
Summary of the method: as §1

Row | Binder | SPOT peptide array binding signal intensity
85 | B2 | 6.5

target: SpAbp1-D1; experiment: as above
Summary of the method: as §1

Row | Binder | SPOT peptide array binding signal intensity
86 | B2 | ≤ 0

target: SpBbc1; experiment: as above
Summary of the method: as §1

Row | Binder | SPOT peptide array binding signal intensity
87 | B2 | 1.12

target: SpBzz1-D1; experiment: as above
Summary of the method: as §1

Row | Binder | SPOT peptide array binding signal intensity
88 | B2 | ≤ 0
